About 83,000 compounds went through this panel and 20% of them were active in at least one assay; those are over-represented in the sample as a whole.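 Results are percent growth after 48 hours of single-concentration exposure. 100 means growth as in untreated cells, lower positive values show inhibition; negative values down to -100 show cell death.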 Values without a mark were called inactive. The source made the active and inactive calls. The calls were made as follows: active = growth percent below 10; inactive = the rest.
Legend:
Test in all cases: NCI-60 one-dose screen, 48 h (100 = growth as untreated, 0 = no growth, -100 = all killed)
[1] = system: NCI-H460 lung; settings: 10 µM unless noted
[2] = system: 786-0 renal; settings: 10 µM unless noted
[3] = system: COLO 205 colon; settings: 10 µM
[4] = system: MALME-3M melanoma; settings: 10 µM unless noted
[5] = system: RXF 393 renal; settings: 10 µM unless noted
[6] = system: SF-295 CNS; settings: 10 µM unless noted
[7] = system: SF-539 CNS; settings: 10 µM unless noted
[8] = system: UACC-257 melanoma; settings: 10 µM unless noted
[9] = system: HT29 colon; settings: 10 µM unless noted
[10] = system: SK-MEL-5 melanoma; settings: 10 µM unless noted
[11] = system: SK-MEL-2 melanoma; settings: 10 µM unless noted
[12] = system: UO-31 renal; settings: 10 µM unless noted
[13] = system: TK-10 renal; settings: 10 µM unless noted
[14] = system: ACHN renal; settings: 10 µM unless noted
[15] = system: A498 renal; settings: 10 µM unless noted
[16] = system: HL-60(TB) leukemia; settings: 10 µM unless noted
[17] = system: MOLT-4 leukemia; settings: 10 µM
[18] = system: T-47D breast; settings: 10 µM unless noted
[19] = system: SW-620 colon; settings: 10 µM unless noted
[20] = system: HCC-2998 colon; settings: 10 µM unless noted

SMILES | growth [1] | growth [2] | growth [3] | growth [4] | growth [5] | growth [6] | growth [7] | growth [8] | growth [9] | growth [10] | growth [11] | growth [12] | growth [13] | growth [14] | growth [15] | growth [16] | growth [17] | growth [18] | growth [19] | growth [20]
N#CC1c2ccccc2C=CN1C(=O)c1ccc(N(CCCl)CCCl)cc1 (centres undefined) | 111% | 107% | 103% | 85.4% | 89.7% | 90.6% | 101% | 81.5% | 98.7% | 84% | 104% | 71% | 107% | 86.9% | 106% | 65.9% | 72.2% | 65.3% | 105% | 101%
N#[N+]c1cnc([O-])[nH]c1=O | 107% | 93.9% | 94.2% | 105% |  | 105% | 97.5% | 75.8% | 105% | 97% | 96.7% | 39% | 92.6% | 94.4% | 85.9% | 67.4% | 91% | 101% | 89% | 
O=C(c1cccs1)C1NO[N+]([O-])=C1c1cccs1 (centres undefined) | 82.3% | 0.474% (active) | 6.64% (active) | -55.3% (active) | -25.1% (active) | 107% | 36.3% | 46.2% |  | 112% |  | -83.3% (active) | -46.8% (active) | 22.8% | 113% | 9.45% (active) | 38.5% | 26.3% | -91.9% (active) | 96.5%
COc1ccc(NP2(=O)OCC(C)(N)CO2)cc1 (centres undefined) | 108% | 101% | 109% | 97.3% | 104% |  | 100% | 97.6% | 98.7% | 96.3% | 108% | 75.6% | 93.2% | 96.6% |  | 95% | 82.2% | 78.5% | 105% | 109%

— PubChem BioAssay (NCI)
